ELG1 DNA repair: ELG1-dependent DNA repair inhibition; HEK293T ELG1-luciferase reporter, luminescence, 16 h; DNA damage induced by 5-fluorouridine; Potency, µM (highest dose often 46.1 µM), actives largely listed as inhibitors; 330,000 tested, 2.3% active; note: nearly all actives have a fitted effect of over 55% in size
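5-Fluorouridine DNA damage + compound/DMSO, 2,000 cells/well, 16 h, 37 °C/5% CO2. ONE-Glo, 30 min RT, luminescence. Readout = decrease in reporter signal.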
FLuc counter: firefly luciferase modulation, counter-screen for miR-21 project | P08659 | purified FLuc, Km substrates, luminescence inhibition | Potency, µM (top dose mostly 57.5 µM), usual class: inhibitors | 360,000 tested, 6.9% active; note: nearly all actives have a fitted effect of over 55% in size
Target sequence (P08659 whole entry, looked up): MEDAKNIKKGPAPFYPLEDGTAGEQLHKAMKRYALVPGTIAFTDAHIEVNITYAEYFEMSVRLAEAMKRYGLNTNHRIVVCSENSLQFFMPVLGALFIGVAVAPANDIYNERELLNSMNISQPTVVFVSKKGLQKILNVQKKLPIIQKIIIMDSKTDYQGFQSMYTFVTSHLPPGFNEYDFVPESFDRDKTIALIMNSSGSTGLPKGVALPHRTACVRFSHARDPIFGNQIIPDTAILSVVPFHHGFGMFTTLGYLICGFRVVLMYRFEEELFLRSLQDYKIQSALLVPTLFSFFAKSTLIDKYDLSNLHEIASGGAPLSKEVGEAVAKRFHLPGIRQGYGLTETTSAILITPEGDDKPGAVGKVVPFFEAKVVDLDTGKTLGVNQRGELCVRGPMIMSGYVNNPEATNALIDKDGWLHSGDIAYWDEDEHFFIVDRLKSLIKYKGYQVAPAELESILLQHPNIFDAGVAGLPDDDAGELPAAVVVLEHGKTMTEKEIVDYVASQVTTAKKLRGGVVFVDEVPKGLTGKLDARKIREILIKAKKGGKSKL
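Purified P. pyralis luciferase (10nM final) with 10uM D-luciferin and 10uM ATP (Km levels) in 50mM Tris acetate pH 7.5, 10mM Mg acetate, 0.01% Tween-20, 0.05% BSA; qHTS 6-point titration, ~60 µM downward; luminescence read.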
ELG1 genotox: inducers of genotoxicity in HEK293T ELG1-luciferase cells. Potency, µM (doses to about 46 µM), most hits filed as activators. HEK293T ELG1-luciferase reporter, luminescence, 16 h. AID 504466. 330,000 tested, 1.3% active; note: nearly all actives have a fitted effect of over 60% in size
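Screening used a luciferase reporter fused to human ELG1 in HEK293T cells. Luminescence was read on a CCD plate imager after 16 hr exposure and 30 min ONE-Glo incubation.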
NPC1 prom act: NPC1 promoter activation; Potency, µM (highest dose often 9.22 µM), most hits filed as activators; AID 485313; 320,000 tested, 2.4% active; Huh7 NPC1 promoter luciferase reporter, 24 h; note: nearly all actives have a fitted effect of over 60% in size
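Readout is luciferase luminescence, reflecting NPC1 promoter activation in stably transfected Huh7 cells after 24 h compound exposure at 37 °C in reduced-serum medium with 10% FBS.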
Rab9 prom act: activators of Rab9 promoter. Huh7 Rab9 promoter-luciferase reporter, luminescence, 24 h. Potency, µM (highest dose often 9.22 µM), actives largely listed as activators. 320,000 tested, 2.8% active. AID 485297; note: nearly all actives have a fitted effect of over 60% in size
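Luminescence from Amplite-detected luciferase (10 minutes, ambient) reports Rab9 promoter activation. Before that, stable Rab9-luciferase Huh7 cells (1500/well, reduced-serum OP-MEM I plus 10% FBS) were exposed to compound for 24 hours at 37C.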
SMN2 splice enh: enhancers of SMN2 splice variant expression; HEK293 SMN2-luciferase splicing reporter, luminescence, 30-36 h; Potency, µM (titrated, usually from 46.1 µM), usual class: activators; 210,000 tested, 2.8% active; AID 1458; note: nearly all actives have a fitted effect of over 55% in size
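HEK293 cells carry an SMN2 […]–luciferase reporter in which exon 7 inclusion puts luciferase in frame. Cells were plated 10-12 h before compound addition, then incubated 30-36 h at 37C. ONE-Glo luminescence was read; sodium butyrate at 4.5 mM final served as control.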
A number is an active result; [ ] = remark or other dose. Hits are enriched below; roughly 9.2% of the tested compounds scored in any of these assays. Calls come from the whole dose curve; as a rule, active = well fitted curve in the direction sought with a large enough effect; inconclusive = small, poorly fitted or top-dose-only effect, or another doubt; inactive = no such curve, though single readings can be large; an effect the other way counts as inactive or inconclusive.

Screening CCOC1=C/C(=C/c2c(N)n3nc(-c4ccccc4)sc3nc2=O)C=CC1=O returned ELG1 DNA repair inactive, FLuc counter inconclusive, ELG1 genotox inactive, NPC1 prom act inactive, Rab9 prom act inactive and SMN2 splice enh inactive.
For COc1ccc(SC[C@H](CC(C)C)N2CCN(CCc3ccccc3)CCC2=O)cc1 the results were ELG1 DNA repair inactive, FLuc counter 19µM, ELG1 genotox inactive, NPC1 prom act inactive and Rab9 prom act inactive.
`Cc1ccc2[nH]c(CN3CCC(CO)(CC4CCCCO4)CC3)c(C)c2c1` (centres undefined) gave ELG1 DNA repair inactive, FLuc counter inactive, ELG1 genotox inactive, NPC1 prom act inactive and Rab9 prom act inactive.
Screening Cc1ccc(NC(=S)NC(=O)c2ccccc2)cc1NC(=S)NC(=O)c1ccccc1 returned ELG1 DNA repair inconclusive, FLuc counter inactive, ELG1 genotox inconclusive, NPC1 prom act inconclusive and Rab9 prom act 1.8µM.
Screening COc1ccc(/C=N/c2nc3ccccc3n2CCN2CCCCC2)cc1OC returned ELG1 DNA repair inactive, FLuc counter inactive, ELG1 genotox inactive, NPC1 prom act inactive, Rab9 prom act inactive and SMN2 splice enh inactive.
For CCOC(=O)c1sc(/N=C/c2c(O)ccc3ccccc23)cc1C the results were ELG1 DNA repair inconclusive, FLuc counter 19µM, ELG1 genotox inactive, NPC1 prom act inactive, Rab9 prom act inactive and SMN2 splice enh inactive.
CC(=O)NC1(C(=O)O)CCCC1 was read as ELG1 DNA repair inactive, FLuc counter inactive, ELG1 genotox inactive, NPC1 prom act inactive and Rab9 prom act inactive.
For O=C(O)CCC(=O)Nc1ccccc1C(=O)Nc1ccccc1 the results were ELG1 DNA repair inconclusive, FLuc counter inactive, ELG1 genotox inactive, NPC1 prom act inactive, Rab9 prom act inactive and SMN2 splice enh inactive.
`N#Cc1cccc(NC(=O)N2CCCC3(CCN(C(=O)c4ccco4)CC3)C2)c1` gave SMN2 splice enh inactive.
For Cc1ccc(S(=O)(=O)NN2C(=O)c3ccccc3NC2c2ccco2)cc1 (centres undefined) the results were ELG1 DNA repair inactive, FLuc counter inactive, ELG1 genotox inactive, NPC1 prom act inactive, Rab9 prom act inactive and SMN2 splice enh inactive.
For CCS(=O)(=O)c1ccc(-c2csc(-c3ccccc3Cl)n2)c(Cl)c1Cl the results were ELG1 DNA repair inactive, FLuc counter inactive, ELG1 genotox inconclusive, NPC1 prom act inactive, Rab9 prom act inactive and SMN2 splice enh inactive.
For CSc1ccccc1NC(=O)c1cc2ncc(Br)cn2n1 the results were ELG1 DNA repair inconclusive, FLuc counter 8.5µM, ELG1 genotox inconclusive, NPC1 prom act inactive, Rab9 prom act inconclusive and SMN2 splice enh 3.2µM.
`COCCN(C(=O)CSc1nc2ccc(OC)cc2[nH]1)c1c(N)n(Cc2ccccc2)c(=O)[nH]c1=O` gave ELG1 DNA repair inactive, FLuc counter inactive, ELG1 genotox inactive, NPC1 prom act inactive and Rab9 prom act inactive.
c1ccc(-c2csc(N3CCOCC3)n2)cc1 was read as ELG1 DNA repair inconclusive, FLuc counter 15µM, ELG1 genotox 6.3µM, NPC1 prom act inconclusive, Rab9 prom act inconclusive and SMN2 splice enh 11µM.
CC(C)(C)OC(=O)NCCCC[C@H](NC(=O)c1nc[nH]c1C(=O)N[C@@H](CCCCNC(=O)OC(C)(C)C)C(=O)OC(C)(C)C)C(=O)OC(C)(C)C was read as ELG1 DNA repair 9.2µM, FLuc counter inactive, ELG1 genotox inactive, NPC1 prom act inactive and Rab9 prom act inactive.
`Cc1cccc(/C=N/NC(=O)c2cccc(NC(=O)c3ccccc3)c2)n1` gave ELG1 DNA repair inactive, FLuc counter 11µM, ELG1 genotox inactive, NPC1 prom act inactive and Rab9 prom act inactive.
O=C(Nc1ccc(Cl)cc1Cl)c1ccc2c(=O)n3c(nc2c1)CCC3 was read as ELG1 DNA repair inconclusive, FLuc counter 11µM, ELG1 genotox inconclusive, NPC1 prom act 1.8µM and Rab9 prom act 1.4µM.
Screening COC(=O)c1ccc(-c2nc(CN3CCN(Cc4cccc(C)c4)CC3)c(C)o2)cc1 returned ELG1 DNA repair inactive, FLuc counter inactive, ELG1 genotox inactive, NPC1 prom act inactive and Rab9 prom act inactive.
CC1CCc2c(sc3ncnc(NCCN4CCOCC4)c23)C1 (centres undefined) was read as ELG1 DNA repair inactive, FLuc counter inactive, ELG1 genotox inactive, NPC1 prom act inactive and Rab9 prom act inactive.
CS(=O)(=O)Oc1ccc(Br)cc1/C=C1/N=C(c2ccco2)OC1=O was read as ELG1 DNA repair inactive, FLuc counter inconclusive, ELG1 genotox inactive, NPC1 prom act inactive, Rab9 prom act inactive and SMN2 splice enh inactive.
CCOC(=O)c1sc(=NC(=O)c2c(F)cccc2F)n(C)c1C was read as ELG1 DNA repair inconclusive, FLuc counter inactive, ELG1 genotox inconclusive, NPC1 prom act inactive and Rab9 prom act inconclusive.
`Cc1cccc(NC(=O)c2ccc3c(c2)OCCO3)n1` gave ELG1 DNA repair inconclusive, FLuc counter 9.5µM, ELG1 genotox inconclusive, NPC1 prom act 1.4µM and Rab9 prom act 1.3µM.
Screening Cc1cc2ncc(C(=O)N=CN(C)C)cn2n1 returned ELG1 DNA repair inactive, FLuc counter inactive, ELG1 genotox inactive, NPC1 prom act inactive, Rab9 prom act inactive and SMN2 splice enh inactive.
COc1cc(/C=C2/C(=N)N3C(=NC2=O)SN=C3S(=O)(=O)C(C)C)ccc1OS(=O)(=O)c1ccccc1 was read as ELG1 DNA repair inactive, FLuc counter inactive, ELG1 genotox inactive[9.26 µM], NPC1 prom act inactive and Rab9 prom act inactive.
CCOC(=O)c1ccc(NC(=O)c2noc3c2CCCC3)cc1 was read as FLuc counter 8.5µM.
For CC1CCc2nc(NC(=O)C3COc4ccccc4O3)sc2C1 (centres undefined) the results were ELG1 DNA repair inconclusive, FLuc counter 0.536µM, ELG1 genotox inconclusive, NPC1 prom act inconclusive, Rab9 prom act inconclusive and SMN2 splice enh inactive.
Screening O=C(NN=C1C2CC3CC(C2)CC1C3)c1cccs1 returned ELG1 DNA repair inconclusive, FLuc counter inactive, ELG1 genotox inconclusive, NPC1 prom act inactive, Rab9 prom act inactive and SMN2 splice enh inactive.
For Cc1ccc(C=NNC(=O)c2cc(-c3cccnc3)nc3ccccc23)o1 the results were ELG1 DNA repair inactive and ELG1 genotox inactive.
Screening Cc1cc2oc(=O)cc(CN3CCCCC3C)c2cc1C(C)C (centres undefined) returned ELG1 DNA repair inactive, FLuc counter inactive, ELG1 genotox inactive, NPC1 prom act inactive and Rab9 prom act inactive.
CCOc1ccc(C(=O)Nc2ccc3c(c2)OCCO3)cc1Br was read as FLuc counter 1.35µM and SMN2 splice enh 15.8µM.
`COc1ccc(-c2noc(-c3ccc(Cl)cc3)n2)cc1` gave ELG1 DNA repair inconclusive, FLuc counter 2.1µM, ELG1 genotox 5.6µM, NPC1 prom act 2.5µM, Rab9 prom act inconclusive and SMN2 splice enh 11µM.

Source: PubChem (National Center for Advancing Translational Sciences (NCATS))
